Compound activity: PubChem BioAssay, The Scripps Research Institute Molecular Screening Center
Rows were chosen to be rich in hits. Some 2.4% of all compounds tested hit in one or more screens of this group.
PLCg1 inh = inhibitors of human phospholipase C gamma1 | purified PLC-gamma1, fluorogenic substrate, fluorescence | P19174 | hit rate 0.84% among 370,000 | inhibition, % at 12.2 µM | AID 720700
Target sequence (P19174 whole entry, looked up): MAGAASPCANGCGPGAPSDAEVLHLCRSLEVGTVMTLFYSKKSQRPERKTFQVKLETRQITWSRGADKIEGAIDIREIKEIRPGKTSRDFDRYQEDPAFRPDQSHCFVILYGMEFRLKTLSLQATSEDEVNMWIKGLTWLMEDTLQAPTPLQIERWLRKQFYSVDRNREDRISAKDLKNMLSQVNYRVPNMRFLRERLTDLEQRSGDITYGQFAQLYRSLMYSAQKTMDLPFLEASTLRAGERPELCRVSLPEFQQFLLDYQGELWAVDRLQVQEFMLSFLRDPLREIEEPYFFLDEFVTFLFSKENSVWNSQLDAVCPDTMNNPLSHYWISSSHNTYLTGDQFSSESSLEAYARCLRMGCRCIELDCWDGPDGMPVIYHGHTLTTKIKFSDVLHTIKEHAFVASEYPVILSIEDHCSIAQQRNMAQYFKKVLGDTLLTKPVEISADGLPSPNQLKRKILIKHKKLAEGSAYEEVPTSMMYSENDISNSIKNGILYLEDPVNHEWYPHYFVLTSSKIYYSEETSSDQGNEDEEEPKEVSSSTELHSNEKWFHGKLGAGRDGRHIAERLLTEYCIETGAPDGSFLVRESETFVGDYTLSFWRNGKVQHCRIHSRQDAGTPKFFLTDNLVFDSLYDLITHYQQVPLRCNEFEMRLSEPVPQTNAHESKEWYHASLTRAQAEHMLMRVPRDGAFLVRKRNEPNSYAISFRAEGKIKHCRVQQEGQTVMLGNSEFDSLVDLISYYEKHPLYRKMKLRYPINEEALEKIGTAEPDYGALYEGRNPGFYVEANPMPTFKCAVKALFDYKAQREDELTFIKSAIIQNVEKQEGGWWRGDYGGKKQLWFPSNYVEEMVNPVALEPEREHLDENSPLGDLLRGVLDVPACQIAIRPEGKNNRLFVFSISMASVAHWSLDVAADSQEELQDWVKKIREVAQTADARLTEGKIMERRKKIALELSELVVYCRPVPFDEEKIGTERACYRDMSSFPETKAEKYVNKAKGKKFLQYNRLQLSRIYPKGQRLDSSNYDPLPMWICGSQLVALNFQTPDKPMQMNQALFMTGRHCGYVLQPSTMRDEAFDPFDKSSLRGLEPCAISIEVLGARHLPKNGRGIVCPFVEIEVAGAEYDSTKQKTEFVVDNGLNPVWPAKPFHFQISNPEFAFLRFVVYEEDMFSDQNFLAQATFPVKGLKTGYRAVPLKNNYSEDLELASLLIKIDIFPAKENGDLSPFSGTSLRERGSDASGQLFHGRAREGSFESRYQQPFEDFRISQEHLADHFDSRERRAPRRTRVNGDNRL
PLC-beta3 inh = inhibitors of human phospholipase C beta3. Q01970. Purified PLC-beta3, fluorogenic substrate, fluorescence. inhibition, % at 12.2 µM. hit rate 0.18% among 370,000. AID 720704; in the data active = inhibition above about 11%;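 also: 0% = median of compound wells on plate and 100% = full blocker control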
UHRF1 binding = UHRF1 methyl-DNA binding inhibition | Q96T88 | UHRF1 binding to methylated oligo, TR-FRET | inhibition, % at 4.4 µM | hit rate 0.75% among 370,000 | AID 687016; in the data active = inhibition above about 21%;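 also: UHRF1 SRA domain binding a hemimethylated CpG hairpin DNA probe; 0% = median of test compound wells and 100% = reference inhibitor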
MBD2 DNA inh = MBD2-methylated oligo binding inhibition; hit rate 0.31% among 370,000; TR-FRET, MBD2 binding to methylated oligonucleotide; inhibition, % at 4.4 µM; Q9UBB5; in the data active = inhibition above about 13%
LEDGF integ inh = blocks HIV-1 LEDGF/p75-dependent DNA integration. TR-FRET IN-LEDGF/p75 DNA integration, Eu/Cy5. inhibition, % at 3.7 µM. hit rate 0.64% among 370,000. AID 743269;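 active = inhibition above the screen-wide mean plus 3 SD, cut at about 13% in these data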;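 also: signal is the Cy5 over europium emission ratio at 671 and 618 nm; 0% = plate median of compound wells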
UHRF1 DNA bind = inhibits human UHRF1 binding to methylated oligonucleotide, MBD2 counter-screen; shares compounds with MBD2 DNA inh; TR-FRET; inhibition, % at 4.4 µM; hit rate 25% among 1,000; AID 720530; in the data active = inhibition above about 21%;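 also: UHRF1 SRA domain binding a labeled hemimethylated CpG hairpin DNA; 0% = vehicle only and 100% = reference inhibitor with vehicle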
MBD2 DBD conf = MBD2-DBD methyl-DNA binding inhibition, TR-FRET confirmation; TR-FRET MBD2-DBD binding to methylated oligonucleotide; hit rate 26% among 1,000; inhibition, % at 4.4 µM; shares compounds with MBD2 DNA inh; in the data active = inhibition above about 14%
PLCgamma1 ctr = counter-screen for PLC-beta3 inhibitors: inhibitors of human PLC-gamma1. inhibition, % at 12.3 µM. purified PLC-gamma1, fluorogenic substrate, fluorescence. AID 743258. shares compounds with PLCg1 inh. hit rate 3.1% among 3,300
PLCbeta3 conf = human PLC-beta3 inhibition, confirmation; shares compounds with PLCg1 inh; purified PLC-beta3, fluorogenic substrate fluorescence; inhibition, % at 12.3 µM; hit rate 1% among 3,300; in the data active = inhibition above about 11%
IN multimer up = counter-screen for LEDGF/p75 integration inhibitors: HIV-1 integrase multimerization activators; hit rate 17% among 2,000; TR-FRET HIV-1 integrase multimerization, biochemical; activation, % at 7.7 µM; shares compounds with LEDGF integ inh; in the data active = activation above about 8.9%
TRFRET interf = optically interferes with TR-FRET readout in LEDGF counter-screen; shares compounds with LEDGF integ inh; TR-FRET optical interference counterscreen, HIV-1 IN multimerization; inhibition, % at 7.7 µM; 2,000 tested, under 10 active; AID 1053135;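 active = inhibition above the mean over all tested compounds plus 3 SD, which no compound reached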;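 also: 0% = integrase with antibodies and DMSO and 100% = antibodies without integrase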
IN-LEDGF confirm = LEDGF/p75-dependent HIV-1 integration inhibition, confirmation. shares compounds with LEDGF integ inh. hit rate 36% among 2,000. TR-FRET LEDGF/p75-dependent HIV-1 integration, biochemical. inhibition, % at 3.7 µM; in the data active = inhibition above about 14%
Active calls of the source: *. Rule as the data show it, unless noted: active = inhibition above about 9.5%; inactive = the rest.

C=C(C)C(=O)Nc1cccc(C2=NOC3(C2)C[C@@H](C(N)=O)N(C(=O)C2(C)CC2)C3)c1 (stereo partly drawn) was read as PLCg1 inh 1.0, PLC-beta3 inh 3.8, UHRF1 binding 91.5*, MBD2 DNA inh 54.6*, LEDGF integ inh 35.8*, UHRF1 DNA bind 94.0*, MBD2 DBD conf 79.1*, IN multimer up 93.4*, TRFRET interf -334.1 and IN-LEDGF confirm 60.1*.
Screening Cc1cccc(N=C2NC(=O)/C(=C/C=C/c3ccco3)S2)c1C returned PLCg1 inh -8.0, PLC-beta3 inh -23.3, UHRF1 binding 48.0*, MBD2 DNA inh 17.0*, LEDGF integ inh 48.6*, UHRF1 DNA bind 21.2*, MBD2 DBD conf 9.4, IN multimer up 9.7*, TRFRET interf -34.8 and IN-LEDGF confirm 63.3*.
`Cc1nnc(NC(=O)c2ccc(S(=O)(=O)N3CCc4ccccc4C3)cc2)o1` gave PLCg1 inh -2.1, PLC-beta3 inh -2.7, UHRF1 binding -0.2, MBD2 DNA inh 3.6 and LEDGF integ inh -1.3.
`CCOc1ccccc1OCC(=O)OCc1csc(CC(=O)Nc2ccccc2C)n1` gave PLCg1 inh 1.1, PLC-beta3 inh -6.0, UHRF1 binding -0.1, MBD2 DNA inh -2.8 and LEDGF integ inh -3.1.
Screening CCn1c2ccccc2c2cc(C=NNC(=O)c3cc(-c4ccc(OC)cc4)n[nH]3)ccc21 returned PLCg1 inh -238.3, PLC-beta3 inh -341.2, UHRF1 binding -0.5, MBD2 DNA inh 0.2 and LEDGF integ inh 0.7.
C=C1c2cccc(O)c2C(=O)C2C(=O)[C@]3(O)C(=O)C(C(N)=O)C(=O)[C@@H](N(C)C)[C@@H]3[C@@H](O)[C@H]12 (stereo partly drawn) was read as PLCg1 inh -7.0, PLC-beta3 inh -55.4, UHRF1 binding 96.5*, MBD2 DNA inh 90.0*, LEDGF integ inh 86.3*, UHRF1 DNA bind 11.3, MBD2 DBD conf 6.8, IN multimer up 36.8*, TRFRET interf -130.8 and IN-LEDGF confirm 51.7*.
`COC(=O)c1ccc(C)c(NC(=O)CSc2sc3c(O)cc(=O)[nH]c3c2C#N)c1` gave PLCg1 inh -7.2, PLC-beta3 inh -33.3, UHRF1 binding 51.2*, MBD2 DNA inh 14.0*, LEDGF integ inh 13.9*, UHRF1 DNA bind 21.9*, MBD2 DBD conf 8.9, IN multimer up 19.5*, TRFRET interf -98.4 and IN-LEDGF confirm 36.1*.
Screening COc1ccc(S(=O)(=O)Nc2cc3c4c(c2)CC(=O)N4CCC3)cc1 returned PLCg1 inh -3.2, PLC-beta3 inh -10.5, UHRF1 binding -2.4, MBD2 DNA inh -1.5 and LEDGF integ inh -3.0.
COC(=O)C1CN(C2CCCC2)CCS(=O)(=O)N1Cc1ccc(OC)cc1 (stereo not drawn) was read as PLCg1 inh -0.7, PLC-beta3 inh -1.9, UHRF1 binding -2.5, MBD2 DNA inh 0.5 and LEDGF integ inh 2.8.
For NS(=O)(=O)c1ccc(NC(=O)c2ccc3nccnc3c2)cc1 the results were PLCg1 inh 0.8, PLC-beta3 inh -5.8, UHRF1 binding -1.6, MBD2 DNA inh -1.9 and LEDGF integ inh -0.9.
Cc1csc(NC(=O)CSc2sc3c(O)cc(=O)[nH]c3c2C#N)n1 was read as PLCg1 inh -8.3, PLC-beta3 inh -53.1, UHRF1 binding 79.3*, MBD2 DNA inh 51.6*, LEDGF integ inh 38.1*, UHRF1 DNA bind 11.4, MBD2 DBD conf 6.6, IN multimer up 40.7*, TRFRET interf -144.4 and IN-LEDGF confirm 20.5*.
For C=CC[C@@]1(c2ccc(Br)cc2OC)Oc2ccccc2-c2nccnc21 the results were PLCg1 inh -185.1, PLC-beta3 inh -251.4, UHRF1 binding 1.2, MBD2 DNA inh 1.8 and LEDGF integ inh -1.5.
For Cc1n[nH]c(=S)n(NC(=O)/C=C/C(=O)Nn2c(=S)[nH]nc(C)c2=O)c1=O the results were PLCg1 inh -1.5, PLC-beta3 inh -15.6, UHRF1 binding 41.3*, MBD2 DNA inh 14.6*, LEDGF integ inh 13.6*, UHRF1 DNA bind 15.5, MBD2 DBD conf 9.0, IN multimer up 8.4, TRFRET interf -42.1 and IN-LEDGF confirm 29.4*.
`COC(=O)c1cccc(Cn2ccc3ccc(-c4ccc5ccn(C(=O)c6ccccc6OC)c5c4)cc32)c1` gave PLCg1 inh -64.7, PLC-beta3 inh -104.0, UHRF1 binding -1.4, MBD2 DNA inh -1.7 and LEDGF integ inh 4.5.
`CC1=NN(c2ccccc2)C(=O)C1` gave PLCg1 inh 23.8*, PLC-beta3 inh 10.2, UHRF1 binding 18.3, MBD2 DNA inh 17.5*, LEDGF integ inh 30.9*, UHRF1 DNA bind 5.8, MBD2 DBD conf 0.7, PLCgamma1 ctr 7.3, PLCbeta3 conf 7.6, IN multimer up 1.2, TRFRET interf -4.3 and IN-LEDGF confirm 1.1.
For C[C@@H]1CCN(C2CC2)S(=O)(=O)c2c(cccc2N2CC[C@@H](N(C)C)C2)O1 the results were PLCg1 inh 0.8, PLC-beta3 inh -0.3, UHRF1 binding -0.8, MBD2 DNA inh 1.8 and LEDGF integ inh 3.0.
Screening CC(=O)c1ccc(N2CCN(C(=O)CCCn3c(=O)[nH]c4ccccc4c3=O)CC2)cc1 returned PLCg1 inh -2.8, PLC-beta3 inh -12.9, UHRF1 binding -2.9, MBD2 DNA inh 2.5 and LEDGF integ inh 3.6.
COc1cc(CNCCO)cc(Cl)c1OCc1ccccc1Cl was read as PLCg1 inh 2.7, PLC-beta3 inh 0.6, UHRF1 binding 1.8, MBD2 DNA inh -0.6 and LEDGF integ inh -4.4.
For O=C(O)c1cc(N2C(=O)C=CC2=O)cc(N2C(=O)C=CC2=O)c1 the results were PLCg1 inh 0.7, PLC-beta3 inh -7.0, UHRF1 binding 96.6*, MBD2 DNA inh 79.8*, LEDGF integ inh 61.5*, UHRF1 DNA bind 77.2*, MBD2 DBD conf 39.4*, IN multimer up 1.8, TRFRET interf -9.1 and IN-LEDGF confirm 52.9*.
